Assay results: PubChem BioAssay (NCI)
About 79,000 compounds went through this panel and 15% of them were active in at least one assay; those are over-represented in the sample as a whole. Unmarked numbers belong to inactive results. Calls of active or inactive are those of the source. No stated cut-off is given here; in the data, active means growth inhibition above about 70%; inactive means the rest.

Experiments:
[1] = NCI Yeast Anticancer Drug Screen. Data for the rad50 strain (AID 155);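 further: 0% = growth of vehicle-only cultures of the same strain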; details: S. cerevisiae rad50 strain growth inhibition, stronger effect = higher value
Outline: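 Vehicle-treated cultures provide the reference for the growth inhibition reported for compound-exposed, repair-deficient yeast.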

[2] = NCI Yeast Anticancer Drug Screen. Data for the mec2-1 strain (AID 157); details: S. cerevisiae mec2-1 strain, stronger effect = higher value
Outline: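 Yeast mec2-1 mutant treated with compound. Readout: growth inhibition vs vehicle controls.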

[3] = NCI Yeast Anticancer Drug Screen. Data for the sgs1 mgt1 strain (AID 161);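 further: 0% = growth of cultures given vehicle only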; details: S. cerevisiae sgs1 mgt1 strain, stronger effect = higher value
Outline: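 Test agents were incubated with a DNA-repair-mutant yeast strain. Growth was then read and compared against vehicle-treated controls.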

[4] = NCI Yeast Anticancer Drug Screen. Data for the cln2 rad14 strain (AID 165);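 further: 0% = growth equal to vehicle treated cultures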; details: S. cerevisiae cln2 rad14 strain, stronger effect = higher value
Outline: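 cln2 rad14 yeast strain; compound exposure; growth inhibition read vs vehicle controls.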

[5] = NCI Yeast Anticancer Drug Screen. Data for the bub3 strain (AID 167); details: S. cerevisiae bub3 mutant strain, stronger effect = higher value
Outline: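 Mutant yeast screening strain plus compound; vehicle-treated cultures serve as the 0% inhibition reference.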

[6] = NCI Yeast Anticancer Drug Screen. Data for the mlh1 rad18 strain (AID 175); details: S. cerevisiae mlh1 rad18 strain growth inhibition, stronger effect = higher value
Outline: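 Yeast w/ defined DNA-repair lesions; compound exposure; growth vs vehicle controls → % inhibition.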

[7] = at 5.0 µM (retest, dose inferred, filed as 0.5)
[8] = at 50.0 µM (retest, dose inferred, filed as 5.0)

| Compound | growth inhibition [1, 7] | growth inhibition [1, 8] | growth inhibition ([1]; at 50.0 µM) | growth inhibition [2, 7] | growth inhibition [2, 8] | growth inhibition ([2]; at 50.0 µM) | growth inhibition [3, 7] | growth inhibition [3, 8] | growth inhibition ([3]; at 50.0 µM) | growth inhibition [4, 7] | growth inhibition [4, 8] | growth inhibition ([4]; at 50.0 µM) | growth inhibition [5, 7] | growth inhibition [5, 8] | growth inhibition ([5]; at 50.0 µM) | growth inhibition [6, 7] | growth inhibition [6, 8] | growth inhibition ([6]; at 50.0 µM) |
| --- | --- | --- | --- | --- | --- | --- | --- | --- | --- | --- | --- | --- | --- | --- | --- | --- | --- | --- |
| Ic1[nH]c(I)c(I)c1I | 13% | 97% (active) | 95.2% (active) | 16% | 98% (active) | 95% (active) | 10% | 95% (active) | 97% (active) | -2% | 96% (active) | 94.3% (active) | 14% | 98% (active) | 96.7% (active) | 11% | 95% (active) | 92.7% (active) |
| CCOC(=O)Nc1cc2c(c(N)n1)N=C(c1ccccc1)CN2 | 6% | 34% | 36.3% | -25% | 35% | -3.7% | -13% | 89% (active) | 37.2% | 11% | 33% | 17.9% | 22% | 80% (active) | 47.1% | – | – | – |
| CSc1nc(N)c2cnn(C3OC(CO)C(O)C3O)c2n1 (stereo unspecified) | -9% | 8% | 9.55% | -12% | -11% | 2.8% | -25% | -6% | 15.2% | 7% | 28% | 6.8% | 3% | 80% (active) | 12% | -20% | -12% | 22% |
| COc1ccc(/C=N/NS(=O)(=O)c2ccc(C)cc2)cc1 | 13% | 83% (active) | 94.2% (active) | -5% | 97% (active) | 67.9% | 6% | 98% (active) | 91.7% (active) | 18% | 96% (active) | 45.4% | 23% | 94% (active) | 46.3% | – | – | – |
| [N-]=[N+]=Nc1ccnc2ccc(C3CCCCC3)cc12 | -8% | 99% (active) | 56.5% | -8% | 100% (active) | 30.9% | -8% | 99% (active) | 94.8% (active) | 6% | 99% (active) | 51.1% | -4% | 99% (active) | 67.3% | -2% | 99% (active) | 91.7% (active) |
| CC(C)NC(=O)OCCN=C1c2ccccc2CCc2ccccc21 | -17% | 95% (active) | 76.4% (active) | -32% | 96% (active) | 78.8% (active) | -46% | 89% (active) | 77.5% (active) | -26% | 60% | 61.5% | -62% | 97% (active) | 81.5% (active) | – | – | – |
| Clc1ccc2nc(Cl)c(Cl)nc2c1 | -143% | 42% | 81.3% (active) | -43% | 27% | 45.3% | -56% | 76% (active) | 88.9% (active) | -54% | 51% | 59.5% | -71% | 44% | 65.2% | – | – | – |
| O/N=C(/Cc1nc2cc(Cl)c(Cl)cc2nc1C/C(=N/O)c1ccncc1)c1ccncc1 | 5% | 65% | 82.2% (active) | 11% | 77% (active) | 87.6% (active) | 4% | 55% | 79% (active) | 6% | 68% | 84.5% (active) | 5% | 77% (active) | 74% (active) | 1% | 47% | 89.5% (active) |
| C[C@@H]1CN(CC2COc3ccccc3O2)[C@@H](C)CN1CC1COc2ccccc2O1 (stereo partly specified) | 63% | 80% (active) | 86.8% (active) | 74% (active) | 86% (active) | 84.3% (active) | 84% (active) | 98% (active) | 97.4% (active) | 52% | 65% | 92.8% (active) | 52% | 77% (active) | 84.7% (active) | 82% (active) | 94% (active) | 94.5% (active) |
| CC(C)Cc1cc2c(cc1O)CCC1C2CC[C@@]2(C)C1CC[C@@H]2O (stereo partly specified) | -10% | 97% (active) | 75.8% (active) | -17% | 95% (active) | 80.4% (active) | -12% | 97% (active) | 86.5% (active) | -22% | 98% (active) | 89.3% (active) | -34% | 97% (active) | 87% (active) | – | – | – |
| COc1ccc(/C=N/NC(=O)c2ccco2)cc1OC | -5% | 0% | 63.5% | -5% | -15% | 73.2% (active) | -3% | 5% | 23.8% | -21% | -20% | 19.1% | -7% | -13% | 56.2% | -6% | -14% | 35.8% |
| CCOC(=O)C(NC(=O)c1ccccc1)[CH](c1ccc(OC)cc1)[Sn]([c]1ccccc1)([c]1ccccc1)[c]1ccccc1 (stereo unspecified) | 65% | 89% (active) | 77.7% (active) | 37% | 91% (active) | 75.2% (active) | 38% | 88% (active) | 79.2% (active) | 26% | 48% | 54.5% | 44% | 94% (active) | 79% (active) | 64% | 86% (active) | 69.1% |
| O=[N+]([O-])c1ccc(/C=N/NC2=CS(=O)(=O)C=C2)cc1 | 0% | 17% | 0.8% | -2% | 0% | 2.45% | -5% | 1% | 8.4% | -2% | 0% | 38% | -4% | 5% | 16.7% | – | – | – |
| CCCC(=O)OCC1CC2C=CC1C2 (stereo unspecified) | 0% | -3% | -6.25% | 0% | 2% | -7.65% | 0% | -1% | -18.3% | -7% | 3% | 79.2% (active) | -3% | 2% | 15% | -1% | -5% | -3.9% |
| Cc1cc(C)c(O)c(C(C)(C)C)c1 | -1% | 3% | 92.3% (active) | 1% | 1% | 59.7% | 1% | 0% | 74.7% (active) | 2% | 8% | 64.6% | 3% | -10% | 66.8% | – | – | – |
| COc1cc(NS(=O)(=O)c2ccc(NC(C)c3ccc4cccnc4c3O)cc2)nc(OC)n1 (stereo unspecified) | 3% | 81% (active) | 95.1% (active) | 2% | 40% | 97.2% (active) | 1% | 87% (active) | 69.4% | -3% | 78% (active) | 66% | -2% | 88% (active) | 96.8% (active) | – | – | – |
| Nc1ccc(SC23CC4CC(CC(C4)C2)C3)cc1 | 1% | 74% (active) | 94.1% (active) | 0% | 42% | 94.4% (active) | 9% | 78% (active) | 96% (active) | -69% | 61% | 95.1% (active) | 40% | 33% | 95.7% (active) | 10% | 91% (active) | 89.2% (active) |
| COC(=O)c1nnn(-c2ccc(Cl)cc2Cl)c1C(=O)c1ccc(Cl)c(Cl)c1 | 11% | 99% (active) | 98.3% (active) | 2% | 99% (active) | 95.5% (active) | 4% | 99% (active) | 99% (active) | 11% | 98% (active) | 92.1% (active) | 17% | 99% (active) | 95.8% (active) | 19% | 99% (active) | 98.7% (active) |
| Cc1ccc(S(=O)(=O)N/N=C2\CC(C)OC3=C2CCCCCC3)cc1 (stereo unspecified) | 13% | 95% (active) | 75.5% (active) | 0% | 94% (active) | 79.3% (active) | 1% | 93% (active) | 61.1% | -3% | 92% (active) | 77.5% (active) | 1% | 95% (active) | 75.6% (active) | 31% | 95% (active) | 67.8% |
| COc1cc2c(c(C)c1O)[C@H]1COc3ccccc3[C@H]1O2 | -24% | -9% | 75.2% (active) | -38% | -9% | 77.8% (active) | 17% | 13% | 89.9% (active) | 10% | 11% | 57% | 10% | 61% | 83.9% (active) | -22% | 10% | 65.5% |
